Screens: PubChem, National Center for Advancing Translational Sciences (NCATS)
This is a sample that favours compounds with a hit; in the whole collection about 2.2% have one here.
aSyn rescue – inhibitors of alpha-synuclein toxicity in yeast | AID 652106 | hit rate 0.14% among 370,000 | Yeast expressing alpha-synuclein, growth rescue, BacTiter-Glo, 24 h | Potency, µM (doses to about 46.1 µM), inactives show at the top dose growth rescue (activation), most hits filed as activators; also: % of control where 0% means no effect; nearly all actives have a fitted effect of over 65% in size
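Galactose-induced alpha-syn yeast (OD600=0.02, raffinose-pregrown) + pinned cpd, 24 hr, 30 deg C; growth by BacTiter-Glo luminescence. Growth restoration scores as activation.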
FUS yeast rescue – suppressors of FUS proteinopathy in yeast. Potency, µM (titrated, usually from 76.6 µM), actives largely listed as activators. S. cerevisiae FUS-expressing, growth rescue, OD600, 24 h. hit rate 0.24% among 390,000;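 also: plate controls were DMSO vehicle for no effect and reference control for full effect; nearly all actives have a fitted effect of over 55% in size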
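Read-out: OD at 600 nm after 24hr at 30C, reporting rescue of FUS-induced yeast toxicity. Cells at OD 0.005 in galactose (2%) minimal medium; compounds tested in a dilution series; CP55940 titration from 92uM final as control.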
Mito fusion act – inhibitors of mitochondrial division or activators of mitochondrial fusion | S. cerevisiae fusion-defective mutant growth rescue, CellTiterGlo 48 h | Potency, µM (titrated, usually from 46.1 µM), without a hit: at the highest dose growth rescue (activation), actives largely listed as activators | hit rate 0.23% among 320,000 | AID 485298; also: % of control where 0% means no effect; nearly all actives have a fitted effect of over 45% in size
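Temperature-sensitive fusion-defective S. cerevisiae (e.g. fzo1-1, mgm1-5) were grown with compound in YPEG medium (3% ethanol, 3% glycerol) for 48 hours at 37C. Growth rescue was measured as viability by CellTiterGlo luminescence after 10 minutes at ambient.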
Abeta yeast res – compounds reversing amyloid beta toxicity in yeast. Potency, µM (titrated, usually from 46.1 µM), usual class: activators. hit rate 0.063% among 410,000. AID 1347071. yeast expressing A-beta42, growth rescue, OD600, 48 h; response scale: 0% DMSO, 100% iron-clioquinol control; also: nearly all actives have a fitted effect of over 55% in size
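Yeast A-beta toxicity model in growth medium with pinned compounds, 48 h at 30 C; growth read as absorbance at 600 nm. Normalized to FeCl3/clioquinol equimolar mix (positive) and DMSO (negative).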
TDP43 rescue – TDP-43 toxicity inhibition in yeast; TDP-43 expressing yeast growth rescue, BacTiter-Glo, 24 h; Potency, µM (series often up to 46.1 µM), without a hit: at the top dose growth rescue (activation), most hits filed as activators; hit rate 1.8% among 410,000; AID 652104; also: % of control where 0% means no effect; nearly all actives have a fitted effect of over 50% in size
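Galactose-induced TDP-43 yeast, OD600=0.02, compound pinned; 24 hr, 30 deg C; BacTiter-Glo luminescence for growth. Inhibitors of TDP-43 toxicity read as activators.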
* hit, by the source's call; [ ] = another dose, or the depositor's remark. Calls follow the shape of the dose curve; as a rule, active = well fitted curve in the direction sought with a large enough effect; inconclusive = small, poorly fitted or top-dose-only effect, or another doubt; inactive = no such curve, though single readings can be large; an effect the other way counts as inactive or inconclusive. Potency is read from the fitted curve at half-maximal effect.

Screening Cc1ccc(S(=O)(=O)NC(=O)COc2ccccc2C)c(C)c1 returned aSyn rescue 19%, Mito fusion act 2%, Abeta yeast res inactive and TDP43 rescue 18µM*.
Screening O=C(NCc1ccccc1)c1ccc(NC(=O)C2CCCCC2)cc1 returned aSyn rescue -8%, FUS yeast rescue inactive, Abeta yeast res inactive and TDP43 rescue 13%.
COc1ccccc1/C=C1/C(=O)ON=C1C was read as aSyn rescue -9%, FUS yeast rescue inactive, Mito fusion act -4%, Abeta yeast res inactive and TDP43 rescue 14µM*.
`CC1CCN(C(=O)CSc2ccc(-c3ccccc3)nn2)CC1` gave aSyn rescue 11%, FUS yeast rescue inactive, Mito fusion act -1%, Abeta yeast res inactive and TDP43 rescue 18µM*.
`N/C(=N\OC(=O)c1ccco1)c1cccc(Br)c1` gave aSyn rescue -24%, FUS yeast rescue inactive, Mito fusion act 2%, Abeta yeast res inactive and TDP43 rescue 11µM*.
Screening CCOc1ccc(NS(=O)(=O)c2ccc(C(=O)N(C)Cc3cccc(OC)c3OC)cc2)cc1 returned aSyn rescue 0%, FUS yeast rescue 22µM*, Mito fusion act 5%, Abeta yeast res inactive and TDP43 rescue -13%.
`Cc1[nH]c2ccccc2c1/C=N/NC(=O)c1cccc([N+](=O)[O-])c1` gave aSyn rescue -2%, FUS yeast rescue inactive, Mito fusion act -5%, Abeta yeast res inactive and TDP43 rescue 0%.
Screening Cc1ccc(-c2nc3cccnc3s2)cc1NS(=O)(=O)c1ccc2c(c1)OCCO2 returned aSyn rescue -2%, FUS yeast rescue inactive, Mito fusion act inconclusive, Abeta yeast res inactive and TDP43 rescue 12%.
CCN(Cc1ccccc1)C(=O)CN1C(=O)NC(CC)(c2ccc(F)cc2)C1=O (stereo not given) was read as aSyn rescue 1%, FUS yeast rescue inactive, Mito fusion act -5%, Abeta yeast res inactive and TDP43 rescue 17%.
Screening CCOC(=O)Nc1cccnc1Sc1ccc(Cl)cc1 returned aSyn rescue 0%, FUS yeast rescue inactive, Abeta yeast res inactive and TDP43 rescue 12%.
For CC(C)(C)c1csc(NC(=O)c2ccc(Cl)s2)n1 the results were aSyn rescue -35%, FUS yeast rescue inactive, Mito fusion act 17%, Abeta yeast res inactive and TDP43 rescue inconclusive.
For S=C(NCc1ccccc1)Nc1ccc2ccccc2c1 the results were aSyn rescue 2%, FUS yeast rescue inactive, Mito fusion act -9%, Abeta yeast res inconclusive and TDP43 rescue inconclusive.
`C[C@@H]1CN([C@H](C)CO)C(=O)c2c(c3ccccc3n2C)-c2ccccc2CO[C@@H]1CN(C)C(=O)Nc1ccccc1C(F)(F)F` gave aSyn rescue -5%, FUS yeast rescue inactive, Abeta yeast res inactive and TDP43 rescue 20µM*.
CC1=C(C#N)C(=O)NC(=O)/C1=C\c1ccc(-c2ccc(C)cc2[N+](=O)[O-])o1 was read as aSyn rescue 5%, FUS yeast rescue inactive, Mito fusion act 1%, Abeta yeast res inactive and TDP43 rescue 32µM*.
For Cc1cc(C)n2nc(SCc3ccc(F)cc3Cl)nc2n1 the results were aSyn rescue -17%, FUS yeast rescue inactive, Mito fusion act 7%, Abeta yeast res inactive and TDP43 rescue 11µM*.
For COc1ccc(-c2nc3cnccn3c2Nc2ccc3c(c2)OCO3)cc1 the results were aSyn rescue 6%, FUS yeast rescue 28µM*, Mito fusion act 3%, Abeta yeast res inactive and TDP43 rescue 24%.
Screening CCCOc1ccc(F)cc1-c1cc(C(=O)Nc2ccc(C(C)C)cc2)[nH]n1 returned aSyn rescue -3%, FUS yeast rescue inactive, Abeta yeast res inactive and TDP43 rescue -19%.
N#C/C(=C\c1c(Cl)cccc1Cl)c1nc2ccccc2[nH]1 was read as aSyn rescue -46%, FUS yeast rescue inactive, Mito fusion act 14%, Abeta yeast res inactive and TDP43 rescue 11µM*.
`CCN(CC)c1ccc(C(=C2C=CC(=[N+](CC)CC)C=C2)c2ccc(N(CC)CC)cc2)cc1` gave aSyn rescue -78%, FUS yeast rescue 35µM*, Abeta yeast res inactive and TDP43 rescue -97%.
Screening CC1(C)CC2(CCO1)N1CC3(C)CN2CC(C)(C1)C3=O (stereo not given) returned aSyn rescue 0%, Abeta yeast res inactive and TDP43 rescue 3.2µM*.
O=c1c2ccccc2nc(/C=C/c2ccc(Cl)cc2)n1CCO was read as aSyn rescue 5%, FUS yeast rescue inactive, Mito fusion act 26%, Abeta yeast res inactive and TDP43 rescue 11µM*.
Screening O=C(CCCn1c(=O)c2cccn2c2ccccc21)NCc1ccccc1Br returned FUS yeast rescue inactive, Abeta yeast res inactive and TDP43 rescue inconclusive.
`CN1C[C@@H]2[C@@H]3C(=O)N(Cc4ccccc4)C(=O)[C@@H]3[C@](Cc3ccccc3)(C1=O)N2C(=O)c1ccc(Cl)c(Cl)c1` gave aSyn rescue 2%, FUS yeast rescue 14µM*, Abeta yeast res inactive and TDP43 rescue -3%.
For Cc1cccc(-c2cc3nc(-c4ccccc4)cc(N4CCC5(CC4)OCCO5)n3n2)c1 the results were aSyn rescue 3%, FUS yeast rescue inactive, Mito fusion act inconclusive, Abeta yeast res inactive[9.22 µM] and TDP43 rescue 35µM*.
Screening Cn1c2ccccc2c2ncn(CCCN3CCOCC3)c(=O)c21 returned aSyn rescue -3%, FUS yeast rescue inactive, Mito fusion act -5%, Abeta yeast res inactive and TDP43 rescue 6%.
`CC1C(=O)N(Cc2cn(Cc3ccco3)nn2)CCS(=O)(=O)N1Cc1ccc(-c2ccc(Cl)c(Cl)c2)cc1` (stereo not given) gave aSyn rescue inconclusive, FUS yeast rescue inconclusive, Abeta yeast res inactive and TDP43 rescue 35µM*.
For COc1ccc(C=C(C(=O)c2ccccc2)C(=O)c2ccccc2)cc1 the results were aSyn rescue 6%, FUS yeast rescue inactive, Abeta yeast res inactive and TDP43 rescue 14µM*.
`Cc1ccc(C(C(=O)NCc2ccccc2)N(Cc2cccs2)C(=O)c2ccc3c(c2)OCCO3)cc1` (stereo not given) gave aSyn rescue 3%, FUS yeast rescue inconclusive, Mito fusion act 27%, Abeta yeast res inactive and TDP43 rescue -14%.
For COCCCN1C(=O)C(CC(=O)NCC2CCCCC2)CC(C(=O)N(C(C)C)C(C)C)=C1C (stereo not given) the results were aSyn rescue 1%, FUS yeast rescue inactive, Abeta yeast res inactive and TDP43 rescue -15%.
For COc1ccc(-c2nc3ccc(NC(C)=O)cc3c(=O)n2Cc2ccccc2)cc1COc1ccc(NC(C)=O)cc1 the results were aSyn rescue 8%.
O=C(CSCC(=O)N1CCCCC1)Nc1nc(-c2ccccc2)c(-c2ccccc2)s1 was read as aSyn rescue -2%, FUS yeast rescue 18µM*, Mito fusion act 26%, Abeta yeast res inactive and TDP43 rescue inconclusive.
For Cc1onc(-c2ccc(Cl)cc2)c1-c1ccn(S(=O)(=O)c2ccccc2)n1 the results were FUS yeast rescue inactive.
